# Laboratory results: the OligoGym collection
# Biological target: ITGAM
# Assay: pooled miR-30 sensor sort-seq; sequence = guide strand
# Conditions: shRNA
# Further: reference of the scale not given here.
row,Sequence,sensor-assay potency score (higher = more potent)
1,TTGAACTCCATGATTGCCTTGA,0.856
2,TTCCTTGCCTTTCACCACCTGA,-0.688
3,TTCTCTTGGAAGGTCATTGCGT,-0.213
4,TCAGTGTCCAAGTTGAACCCAT,-0.0132
5,TTCATGTCTGAATCCACTCTGG,0.203

# Biological target: ITLN1
# Assay: as above
# Conditions: shRNA
row,Sequence,sensor-assay potency score (higher = more potent)
1,TGAACTGAACAAATCCCGCAGT,0.114
2,TCGTCTTTGATTTCCTTGCAGC,-0.887
3,TAGACCACAGGGATCACCGGGC,0.112
4,TTCGTCTTTGATTTCCTTGCAG,0.319
5,TTTCACTGGATATTTCTGGTAG,0.272
6,TTGTCAGTCCAACACTTTCCTT,-1.43
7,TTCCATATCCACTCCAATCAAA,-1.07
8,TTAGCCTCATCTGTACTCCATC,-0.855
9,ATGCACTAGGACATTCGTCTTT,-0.936
10,TAACATTCTAGCTACTGGGTAA,-0.292
11,TGCACTAGGACATTCGTCTTTG,-0.456
12,TGTCAGTCCAACACTTTCCTTC,0.0274

# Biological target: ITPRIP
# Assay: as above
# Conditions: shRNA
row,Sequence,sensor-assay potency score (higher = more potent)
1,TGAACGGAACTTGATCTTCAGG,-1.39
2,TTGATCTTCAGGGACCCCGGGC,-0.883
3,TTAGAAGCAGCTTTGGTGCAGA,0.222
4,TTTTCAGTGAACTTTCTCCTGG,-0.029
5,TTCAAGTACAGACTGGATCTGG,0.622
6,TTGAAGGGCATGAACTTCCCTG,0.113
7,TAGGAGGTGCAGTAGGGCCGTC,-0.656
8,TTGGTCTTGCCGCAGATGCAGC,-1.52
9,TTCTTCTGGAGCAAGCTCTTCT,-0.26
10,TTTAGTGTCGTCCTGAGGAAGT,-0.751
11,TAAGGCAGCATGAAACACCAAG,-0.493
12,TTGAGCATCTCATAGAAGGAGT,-0.45

# Biological target: JAM3
# Assay: as above
# Conditions: shRNA
row,Sequence,sensor-assay potency score (higher = more potent)
1,TTCTGAATGAGTGTCTAGCTCT,-0.216
2,TTTCCTTGCGGTCATTTCGAGC,-1.23
3,TTATTGTTGATGAAGTAGCCAC,-0.389
4,TTCATCTTGAATTTTCTTCCAC,0.166
5,TAAAGGGCTGAGTCTCTCCGTG,-0.394
6,TTGTTGATGAAGTAGCCACGTC,-0.698
7,TTCACTTGCACAGTTAACTCGA,0.721
8,TAGCAGAGGTATGTGCACGTGC,-0.388
9,TTCCACACTTTCAAATTCCTGT,0.0526
10,TTGATGAAGTAGCCACGTCTGT,-0.852
